From PubChem BioAssay AID434927 (Sanford-Burnham Center for Chemical Genomics, 2010) come the findings set out here.

Activity calls are given as the source filed them.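 Rule for the calls: active = inhibition above about 23% in any of six single-dose repeats (limit read from the data); inactive = the rest.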

For orientation: inhibition means the change of the read-out against control, counted positive when it falls.

In this assay the target is Intestinal-type alkaline phosphatase (Homo sapiens) (UniProt P09923). Description: suppression of intestinal alkaline phosphatase activity – biochemical, luminescence, single concentration, uHTS hits, confirmation (AID 434927).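 Note: plate controls were DMSO wells with enzyme for no effect and wells lacking enzyme for full effect.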 The conditions noted are these: purified human IAP, CDP-Star luminescence, 30 min; at 8.3 µM; hits give high values.
Sequence of Intestinal-type alkaline phosphatase (Homo sapiens) (P09923 whole entry, looked up): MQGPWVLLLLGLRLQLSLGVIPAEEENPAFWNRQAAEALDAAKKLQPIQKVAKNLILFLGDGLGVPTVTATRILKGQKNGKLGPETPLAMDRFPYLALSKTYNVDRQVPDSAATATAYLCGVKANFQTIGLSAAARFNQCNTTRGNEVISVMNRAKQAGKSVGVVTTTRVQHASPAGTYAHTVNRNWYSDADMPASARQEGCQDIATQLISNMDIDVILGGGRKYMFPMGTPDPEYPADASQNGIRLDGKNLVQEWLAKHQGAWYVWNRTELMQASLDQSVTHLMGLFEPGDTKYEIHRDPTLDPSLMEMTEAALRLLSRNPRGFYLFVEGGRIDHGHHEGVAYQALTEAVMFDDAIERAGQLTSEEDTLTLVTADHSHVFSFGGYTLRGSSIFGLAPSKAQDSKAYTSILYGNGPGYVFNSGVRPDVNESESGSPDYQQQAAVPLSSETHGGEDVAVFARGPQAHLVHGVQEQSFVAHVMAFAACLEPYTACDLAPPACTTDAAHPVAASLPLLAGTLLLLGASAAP

For `COC(=O)Cn1cc(/C=C2\C(=O)NC(=O)N(c3ccccc3)C2=O)c2ccccc21`, the inhibition was 33.9% (active).
